Measured values reported in PubChem BioAssay AID686954 (Sanford-Burnham Center for Chemical Genomics, 2013).
About 240 (0.8%) of roughly 30,000 compounds were called active.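 How the source made its calls: active means at 10 µM dose, at least 30% inhibition, measured as corrected fluorescence normalized to stimulator and neutral control wells; inactive means the rest.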 The list comes from a sample in which actives are over-represented; it also holds similar structures and randomly drawn compounds.

These molecules were tested against Protein artemis (Homo sapiens) (UniProt Q96SD1) (assay: Artemis endonuclease inhibitors, primary screen, biochemical, fluorescence intensity, FAM/BHQ-1 hairpin substrate (AID 686954)). Conditions: recombinant Artemis, quenched FAM hairpin cleavage fluorescence; at 10 µM; active compounds read high.
Sequence of Protein artemis (Homo sapiens) (Q96SD1 whole entry, looked up): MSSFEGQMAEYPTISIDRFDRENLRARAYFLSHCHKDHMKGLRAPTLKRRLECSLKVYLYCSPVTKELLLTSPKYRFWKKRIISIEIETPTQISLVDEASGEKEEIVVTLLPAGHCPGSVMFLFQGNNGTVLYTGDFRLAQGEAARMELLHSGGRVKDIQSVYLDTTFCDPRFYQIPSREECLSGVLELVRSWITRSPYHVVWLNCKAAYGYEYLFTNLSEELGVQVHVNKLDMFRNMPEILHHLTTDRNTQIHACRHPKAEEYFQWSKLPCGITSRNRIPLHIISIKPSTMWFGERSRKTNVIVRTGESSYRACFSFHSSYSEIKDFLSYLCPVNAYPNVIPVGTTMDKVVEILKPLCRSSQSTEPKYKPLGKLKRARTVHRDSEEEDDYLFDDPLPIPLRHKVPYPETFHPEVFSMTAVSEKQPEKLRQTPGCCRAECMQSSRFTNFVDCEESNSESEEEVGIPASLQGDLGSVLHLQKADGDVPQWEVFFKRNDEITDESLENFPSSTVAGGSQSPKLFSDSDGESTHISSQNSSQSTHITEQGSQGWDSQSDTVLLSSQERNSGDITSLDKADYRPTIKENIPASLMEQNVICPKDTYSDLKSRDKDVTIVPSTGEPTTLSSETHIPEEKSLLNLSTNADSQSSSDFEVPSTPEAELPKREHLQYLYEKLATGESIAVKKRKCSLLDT

Compound	inhibition
CCOC(=O)C(=O)Nc1nc(-c2ccccc2)c(CC)s1	2.06% (inactive)
COc1ccc(C(=O)Oc2cc(/C=N/NS(=O)(=O)c3ccc(C)cc3)ccc2OC)cc1	4.47% (inactive)
COc1ccc(OC)c(Nc2nc(-c3ccc(O)c(O)c3)cs2)c1	42.1% (active)
CCOC(=O)N1CCN(C(=O)CN(C2CCCCC2)S(C)(=O)=O)CC1	-1.82% (inactive)
CCC(C)NC(=O)c1ccccc1NC(=O)c1ccccc1N(C)S(C)(=O)=O (stereo not given)	-0.77% (inactive)
Cc1cc(-c2ccccc2)n2nc(C)c(-c3ccccc3)c2n1	-3.76% (inactive)
COCc1cc(C)nc2sc(C(=O)NC3CCCCC3)c(N)c12	-2.12% (inactive)
O=C(NCC1CCCO1)c1ccc2ccccc2n1 (stereo not given)	1.24% (inactive)
CCOC(=O)c1cnc(-c2ccccc2)nc1Oc1ccc(C)cc1	7.75% (inactive)
Cc1cc(N2C(=O)C(=O)/C(=C(/O)c3ccc(Cl)cc3)C2c2cccc(Br)c2)no1 (stereo not given)	40% (active)
Cc1cccc(N2CCN(C(c3ccccc3)c3nnnn3CC3CCCO3)CC2)c1C (stereo not given)	1.54% (inactive)
Cc1c(C(=O)NCc2ccccc2)cnn1-c1ccccc1	0.06% (inactive)
COc1ccc(CCN2C(=O)C3CC=C(C)CC3C2=O)cc1OC (stereo not given)	-6.71% (inactive)
CS(=O)(=O)n1nc(-c2ccccc2)nc1NCc1ccco1	-21.9% (inactive)
CCCC(C(=O)NCc1ccco1)N(C(=O)CNS(=O)(=O)c1ccccc1)C1CCCC1 (stereo not given)	9.71% (inactive)
CC(C)(O)C(=O)NN(C(=O)c1ccccc1)c1cccc(Br)c1	-17.1% (inactive)
c1ccc(Nc2nc(-c3ccncc3)cs2)nc1	-4.36% (inactive)
Cc1nn2c3ccccc3nc2n(C)c1=O	0.11% (inactive)
Cc1cc(N=CC2=C(O)CCCC2=O)no1	-4.13% (inactive)
CCCc1ccc(OCc2ccc(C(=O)N/N=C/c3cccc([N+](=O)[O-])c3)o2)c(OC)c1	-9.45% (inactive)
